According to PubChem BioAssay (EPA / NIEHS):
Calls of active or inactive are those of the source. Rule for the calls: active = hit-call score of the fitted dose curve at least 0.9, where 1 is the maximum; inactive = score below 0.9.

Key:
Settings in all cases: mRNA level, 48 h; actives raise or lower the signal
[1] = read-out: Cyclin Dependent Kinase Inhibitor 1A (CDKN1A), CDKN1A (gene 1026); test: LTEA_HepaRG_CDKN1A: Life Technologies and Expression Analysis (LTEA) Assay for Cyclin Dependent Kinase Inhibitor 1A (CDKN1A) using HepaRG (AID 2283450)
How it was run: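 Gain or loss of CDKN1A transcript is scored by bidirectional fitting against 0.5% DMSO vehicle. Human HepaRG cultures receive chemicals for 48 h across an 8-point series peaking at 100 uM; expression comes from qRT-PCR.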

[2] = read-out: Cyclin D1 (CCND1), CCND1 (gene 595); test: LTEA_HepaRG_CCND1: Life Technologies and Expression Analysis (LTEA) Assay for Cyclin D1 (CCND1) using HepaRG (AID 2283451);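 for AC50: TaqMan qRT-PCR transcript level normalised to ACTB GAPDH and POLR2A housekeeping genes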
How it was run: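 Expression change is measured by qRT-PCR in HepaRG cells after 48 h treatment across eight concentrations topping at 100 uM, with duplicate wells and DMSO (0.5%) serving as baseline for bidirectional fitting.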

[3] = read-out: catalase (CAT), CAT (gene 847); test: LTEA_HepaRG_CAT: Life Technologies and Expression Analysis (LTEA) Assay for catalase (CAT) using HepaRG (AID 2283452);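 for AC50: TaqMan qRT-PCR signal normalized to ACTB GAPDH and POLR2A housekeeping genes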
How it was run: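 Differentiated HepaRG cells in serum-free induction medium were dosed 48 h in duplicate, eight half-log concentrations from 100 uM in 0.5% DMSO. Transcript measured by TaqMan qRT-PCR, normalised to ACTB/GAPDH/POLR2A, fitted bidirectionally against DMSO.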

[4] = read-out: flavin-containing dimethylaniline monooxygenases 3 (FMO3), FMO3 (gene 2328); test: LTEA_HepaRG_FMO3: Life Technologies and Expression Analysis (LTEA) Assay for flavin-containing dimethylaniline monooxygenases 3 (FMO3) using HepaRG (AID 2283453)
How it was run: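 Differentiated HepaRG cells in serum-free induction medium, exposed 48 h in duplicate to 8 half-log concentrations up to 100 uM in 0.5% DMSO. FMO3 mRNA by qRT-PCR, normalized to ACTB, GAPDH, POLR2A; bidirectional fit vs DMSO.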

[5] = read-out: Cytochrome P450 (CYP1A1), CYP1A1 (gene 1543); test: LTEA_HepaRG_CYP1A1: Life Technologies and Expression Analysis (LTEA) Assay for Cytochrome P450 (CYP1A1) using HepaRG (AID 2283454)
How it was run: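 Using HepaRG cultures with 0.5% DMSO as vehicle, eight-concentration exposures (max 100 uM) lasted 48 h. Transcript levels were measured by TaqMan qRT-PCR and normalized to ACTB, GAPDH and POLR2A.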

[6] = read-out: Forkhead box O1 (FOXO1), FOXO1 (gene 2308); test: LTEA_HepaRG_FOXO1: Life Technologies and Expression Analysis (LTEA) Assay for Forkhead box O1 (FOXO1) using HepaRG (AID 2283456)
How it was run: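 Differentiated human HepaRG cells in serum-free induction medium were exposed in duplicate for 48 h to eight half-log concentrations (top 100 uM, 0.5% DMSO). FOXO1 mRNA was measured by TaqMan qRT-PCR, normalised to ACTB, GAPDH and POLR2A, and fitted bidirectionally against DMSO.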

[7] = read-out: growth arrest and DNA damage 45 (GADD45A), GADD45A (gene 1647); test: LTEA_HepaRG_GADD45A: Life Technologies and Expression Analysis (LTEA) Assay for growth arrest and DNA damage 45 (GADD45A) using HepaRG (AID 2283458)
How it was run: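 Cells plated and cultured 48 h, switched to serum-free induction medium, then dosed for 48 h (100 uM top, half-log dilutions, 0.5% DMSO). RNA was isolated and transcript measured by Fluidigm qRT-PCR.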

[8] = read-out: Forkhead box O3 (FOXO3), FOXO3 (gene 2309); test: LTEA_HepaRG_FOXO3: Life Technologies and Expression Analysis (LTEA) Assay for Forkhead box O3 (FOXO3) using HepaRG (AID 2283459)
How it was run: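 Differentiated human HepaRG cells in serum-free induction medium were exposed in duplicate for 48 h to eight half-log concentrations up to 100 uM in 0.5% DMSO. FOXO3 mRNA was quantified by qRT-PCR, normalized to ACTB, GAPDH and POLR2A, with bidirectional fitting versus DMSO.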

[9] = read-out: ABC Transporter (ABCB1), ABCB1 (gene 5243); test: LTEA_HepaRG_ABCB1: Life Technologies and Expression Analysis (LTEA) Assay for ABC Transporter (ABCB1) using HepaRG (AID 2283460)
How it was run: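 Differentiated human HepaRG cells, plated 48 h then switched to serum-free induction medium, were exposed in duplicate to eight half-log concentrations up to 100 uM in 0.5% DMSO for 48 h. ABCB1 mRNA was measured by TaqMan qRT-PCR, normalized to ACTB/GAPDH/POLR2A.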

[10] = read-out: growth arrest and DNA damage 45 (GADD45B), GADD45B (gene 4616); test: LTEA_HepaRG_GADD45B: Life Technologies and Expression Analysis (LTEA) Assay for growth arrest and DNA damage 45 (GADD45B) using HepaRG (AID 2283461)
How it was run: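 Human HepaRG monolayers receive chemicals for 48 h at eight half-log concentrations, highest 100 uM, in 0.5% DMSO. Expression is measured by TaqMan qRT-PCR and normalized to ACTB, GAPDH and POLR2A.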

[11] = read-out: ABC Transporter (ABCC3), ABCC3 (gene 8714); test: LTEA_HepaRG_ABCC3: Life Technologies and Expression Analysis (LTEA) Assay for ABC Transporter (ABCC3) using HepaRG (AID 2283462)
How it was run: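 Transcriptional change of ABCC3 in HepaRG after 48 h treatment, determined by qRT-PCR normalized to endogenous controls. Concentrations spanned eight half-log steps to 100 uM in 0.5% DMSO.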

[12] = read-out: ABC Transporter (ABCB11), ABCB11 (gene 8647); test: LTEA_HepaRG_ABCB11: Life Technologies and Expression Analysis (LTEA) Assay for ABC Transporter (ABCB11) using HepaRG (AID 2283463)
How it was run: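 Differentiated human HepaRG cells were exposed for 48 h in serum-free induction medium to eight half-log concentrations up to 100 uM in 0.5% DMSO. ABCB11 mRNA was quantified by qRT-PCR, normalized to ACTB, GAPDH and POLR2A, and fitted bidirectionally versus DMSO.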

[13] = read-out: ABC Transporter (ABCC2), ABCC2 (gene 1244); test: LTEA_HepaRG_ABCC2: Life Technologies and Expression Analysis (LTEA) Assay for ABC Transporter (ABCC2) using HepaRG (AID 2283464)
How it was run: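 After plating and 48 h culture, HepaRG medium is replaced with serum-free induction medium and chemicals are added (8 concentrations, max 100 uM, 0.5% DMSO) for 48 h. Total RNA then undergoes qRT-PCR for ABCC2 with housekeeping normalization.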

[14] = read-out: Broad substrate specificity ATP-binding cassette transporter ABCG2 (Homo sapiens) (UniProt Q9UNQ0); test: LTEA_HepaRG_ABCG2: Life Technologies and Expression Analysis (LTEA) Assay for ABC Transporter (ABCG2) using HepaRG (AID 2283465)
How it was run: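 Differentiated HepaRG cells in serum-free induction medium were exposed for 48 h, in duplicate, to eight half-log concentrations up to 100 uM in 0.5% DMSO. ABCG2 mRNA was measured by TaqMan qRT-PCR, normalized to ACTB, GAPDH and POLR2A, and fitted bidirectionally versus DMSO.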

[15] = read-out: ATP-citrate lyase (ACLY), ACLY (gene 47); test: LTEA_HepaRG_ACLY: Life Technologies and Expression Analysis (LTEA) Assay for ATP-citrate lyase (ACLY) using HepaRG (AID 2283466)
How it was run: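 Differentiated human HepaRG cells in serum-free induction medium exposed 48 h, in duplicate, to eight half-log concentrations from 100 uM top in 0.5% DMSO; ACLY mRNA measured by qRT-PCR, normalized to ACTB, GAPDH, POLR2A, fitted bidirectionally versus DMSO.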

[16] = read-out: Peroxisomal acyl-coenzyme A oxidase 1 (ACOX1) gene, ACOX1 (gene 51); test: LTEA_HepaRG_ACOX1: Life Technologies and Expression Analysis (LTEA) Assay for Peroxisomal acyl-coenzyme A oxidase 1 (ACOX1) gene using HepaRG (AID 2283467)
How it was run: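 Differentiated human HepaRG cells were exposed in duplicate for 48 h in serum-free induction medium to eight half-log concentrations up to 100 uM in 0.5% DMSO. ACOX1 mRNA was then quantified by TaqMan qRT-PCR, normalized to ACTB, GAPDH and POLR2A.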

[17] = read-out: Alkaline Phosphatase, Placental (ALPP) gene, ALPP (gene 250); test: LTEA_HepaRG_ALPP: Life Technologies and Expression Analysis (LTEA) Assay for Alkaline Phosphatase, Placental (ALPP) gene using HepaRG (AID 2283468)
How it was run: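 Using human liver HepaRG cells, chemicals are tested in duplicate over 48 h at half-log concentrations topping at 100 uM; phenobarbital 1 mM serves as induction control. ALPP mRNA change by qRT-PCR, bidirectional fit against vehicle.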

[18] = read-out: CFLAR gene, CFLAR (gene 8837); test: LTEA_HepaRG_CFLAR: Life Technologies and Expression Analysis (LTEA) Assay for CFLAR gene using HepaRG (AID 2283455)
How it was run: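 HepaRG cells were plated for 48 h, switched to serum-free induction medium, then exposed in duplicate for 48 h to 8 concentrations (top 100 uM, half-log steps, 0.5% DMSO). CFLAR mRNA was measured by qRT-PCR, normalized to ACTB, GAPDH and POLR2A.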

Measured: AC50

Broad substrate specificity ATP-binding cassette transporter ABCG2 (Homo sapiens), sequence (Q9UNQ0 whole entry, looked up): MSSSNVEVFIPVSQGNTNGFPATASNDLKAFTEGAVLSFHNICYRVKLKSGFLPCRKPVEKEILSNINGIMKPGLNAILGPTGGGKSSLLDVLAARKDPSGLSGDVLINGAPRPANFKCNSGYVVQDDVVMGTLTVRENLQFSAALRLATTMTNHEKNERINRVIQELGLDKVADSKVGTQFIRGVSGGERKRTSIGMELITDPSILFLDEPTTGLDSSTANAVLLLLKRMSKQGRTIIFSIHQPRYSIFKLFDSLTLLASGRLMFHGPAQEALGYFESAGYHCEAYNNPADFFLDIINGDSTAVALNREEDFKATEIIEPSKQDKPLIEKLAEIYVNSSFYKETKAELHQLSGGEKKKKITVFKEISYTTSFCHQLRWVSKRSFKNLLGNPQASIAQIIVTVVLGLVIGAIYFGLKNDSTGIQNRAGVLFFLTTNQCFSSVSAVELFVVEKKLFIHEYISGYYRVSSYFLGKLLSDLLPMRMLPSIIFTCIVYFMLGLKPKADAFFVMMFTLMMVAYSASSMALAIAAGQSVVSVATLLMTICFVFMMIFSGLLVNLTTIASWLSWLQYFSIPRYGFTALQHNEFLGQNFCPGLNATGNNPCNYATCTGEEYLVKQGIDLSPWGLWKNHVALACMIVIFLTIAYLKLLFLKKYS

CCC(C)n1c(=O)[nH]c(C)c(Br)c1=O (centres undefined)
active: [2] 27.6 µM | [3] 40.4 µM | [4] 29 µM | [5] 5.11 µM | [8] 14.3 µM | [10] 28.5 µM | [12] 30 µM | [16] 21.6 µM
inactive: [1] | [6] | [7] | [9] | [11] | [13] | [14] | [15]

Cn1c(-c2ccccc2)cc(-c2ccccc2)[n+]1C
inactive: [7] | [14]
active: [1] 50 µM | [2] 75.6 µM | [3] 21.9 µM | [4] 50 µM | [5] 75 µM | [6] 77.7 µM | [8] 2.57 µM | [11] 2.67 µM | [12] 24.4 µM | [13] 62.6 µM | [16] 21.2 µM

COC(=O)N(C(=O)N1CO[C@@]2(C(=O)OC)Cc3cc(Cl)ccc3C2=N1)c1ccc(OC(F)(F)F)cc1
active: [3] 40 µM | [4] 40 µM | [5] 5.08 µM | [10] 8.78 µM | [12] 40 µM | [16] 40 µM
not listed: [15] | [18]
inactive: all other assays above

N#Cc1c(Cl)cccc1Cl
active: [5] 50 µM
not listed: [15] | [17] | [18]
inactive: all other assays above

Cc1cc(C)nc(Nc2ccccc2)n1
active: [5] 1.2 µM
not listed: [15] | [18]
inactive: all other assays above

N#Cc1c[nH]cc1-c1cccc2c1OC(F)(F)O2
inactive: [1] | [6] | [7] | [9] | [11] | [13] | [16]
active: [2] 50 µM | [3] 74.9 µM | [4] 71.8 µM | [5] 77.2 µM | [18] 14.7 µM | [8] 12.3 µM | [10] 27.1 µM | [12] 44.8 µM | [14] 50 µM | [17] 10 µM

CCOP(=O)(OCC)Oc1nc(Cl)c(Cl)cc1Cl
active: [2] 80.7 µM | [3] 91.1 µM | [4] 79.3 µM | [5] 73.5 µM | [11] 80.5 µM | [12] 79.2 µM | [13] 76.4 µM | [16] 74.9 µM
inactive: [1] | [6] | [7] | [8] | [9] | [10] | [14] | [15]

CCCCC(O)(Cn1cncn1)c1ccc(Cl)cc1Cl (centres undefined)
inactive: [8] | [10] | [14]
active: [1] 35.4 µM | [2] 57.7 µM | [3] 73 µM | [4] 75.9 µM | [5] 12.9 µM | [6] 80.2 µM | [7] 89.9 µM | [9] 11.8 µM | [11] 50 µM | [12] 68.6 µM | [13] 79.9 µM | [15] 12.3 µM | [16] 69.4 µM | [17] 73.3 µM

Nc1cnn(-c2ccccc2)c(=O)c1Cl
active: [5] 71.7 µM
not listed: [15] | [17] | [18]
inactive: all other assays above

CS(=O)(=O)c1ccc(C(=O)C2C(=O)CCCC2=O)c([N+](=O)[O-])c1
active: [5] 19.1 µM
not listed: [15]
inactive: all other assays above

COCC(C)N(C(=O)CCl)c1c(C)csc1C (centres undefined)
active: [5] 50 µM | [10] 74.1 µM | [12] 50 µM | [13] 32.6 µM
not listed: [8] | [15] | [17] | [18]
inactive: all other assays above

COc1cc(Cl)c(OC)cc1Cl
active: [5] 27.9 µM
not listed: [13] | [15] | [18]
inactive: all other assays above

CC1(C)C(C(=O)OC(C#N)c2cccc(Oc3ccccc3)c2)C1(C)C (centres undefined)
active: [5] 50 µM
not listed: [15] | [18]
inactive: all other assays above

COc1ccc(-c2ccccc2)cc1NNC(=O)OC(C)C
active: [5] 75.1 µM
not listed: [15] | [18]
inactive: all other assays above
